In the supplement of paper PMC6555819:

How the values were obtained:
Test in all cases: PBM binding z-score (relative to random genomic background probes); higher = stronger binding; sequences stand for … in GC…GCGATTGACAGCGTAGAATGAAGG
[1] = tested on: FXR:RXRa (NR concentration 270 nM, RXRa partner concentration 90 nM)
How it was run: (§1)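 Random background probes are the reference for binding z-scores. These scores derive from regression-normalized fluorescence on custom Agilent 4×180K protein-binding microarrays incubated 1 h with ligand-free nuclear receptor dimers. Binding was detected with antibodies against each partner (one per run).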

[2] = tested on: LXRa:RXRa (NR concentration 270 nM, RXRa partner concentration 90 nM)
How it was run: as §1

[3] = tested on: LXRa homodimer (NR concentration 270 nM)
How it was run: as §1

[4] = tested on: LXRb:RXRa (NR concentration 270 nM, RXRa partner concentration 90 nM)
How it was run: as §1

[5] = tested on: LXRb homodimer (NR concentration 270 nM)
How it was run: as §1

[6] = tested on: PPARa:RXRa (NR concentration 270 nM, RXRa partner concentration 90 nM)
How it was run: as §1

[7] = tested on: PPARg:RXRa (NR concentration 180 nM, RXRa partner concentration 90 nM)
How it was run: as §1

[8] = tested on: PPARg:RXRa 270nM:90nM, anti-RXR (NR concentration 270 nM, RXRa partner concentration 90 nM)
How it was run: as §1

[9] = tested on: PPARg:RXRa 30nM:10nM, anti-RXR (NR concentration 30 nM, RXRa partner concentration 10 nM)
How it was run: as §1

[10] = tested on: PPARg:RXRa 90nM:30nM, anti-RXR (NR concentration 90 nM, RXRa partner concentration 30 nM)
How it was run: as §1

[11] = tested on: PPARg:RXRa DBDmut IVT, anti-RXR (DBD mutation: RXRa K156A/R161A, NR concentration 270 nM, RXRa partner concentration 90 nM)
How it was run: as §1

[12] = tested on: PPARg:RXRa IVT, anti-PPARg (NR concentration 270 nM, RXRa partner concentration 90 nM)
How it was run: as §1

[13] = tested on: PPARg DBDmut:RXRa IVT, anti-PPARg (DBD mutation: PPARg1 K132A/R137A, NR concentration 270 nM, RXRa partner concentration 90 nM)
How it was run: as §1

[14] = tested on: PPARg DBDmut IVT, anti-PPARg (DBD mutation: PPARg1 K132A/R137A, NR concentration 270 nM)
How it was run: as §1

[15] = tested on: PPARg homodimer (NR concentration 180 nM)
How it was run: as §1

[16] = tested on: PXR:RXRa (NR concentration 270 nM, RXRa partner concentration 90 nM)
How it was run: as §1

[17] = tested on: PXR homodimer (NR concentration 270 nM)
How it was run: as §1

[18] = tested on: RARa:RXR (NR concentration 270 nM, RXRa partner concentration 90 nM)
How it was run: as §1

[19] = tested on: RARa homodimer (NR concentration 270 nM)
How it was run: as §1

[20] = tested on: RARb:RXRa (NR concentration 270 nM, RXRa partner concentration 90 nM)
How it was run: as §1

Row | Sequence | PBM binding z-score [1] | PBM binding z-score [2] | PBM binding z-score [3] | PBM binding z-score [4] | PBM binding z-score [5] | PBM binding z-score [6] | PBM binding z-score [7] | PBM binding z-score [8] | PBM binding z-score [9] | PBM binding z-score [10] | PBM binding z-score [11] | PBM binding z-score [12] | PBM binding z-score [13] | PBM binding z-score [14] | PBM binding z-score [15] | PBM binding z-score [16] | PBM binding z-score [17] | PBM binding z-score [18] | PBM binding z-score [19] | PBM binding z-score [20]
1 | TCTAGTCGGTCACGGAGGTCACACACGACGGGTA | 4.64 | 4.8 | 4.58 | 3.54 | 0.882 | 4.58 | 5.07 | 4.97 | 3.86 | 4.54 | 4.17 | 5.71 | 2.36 | 0.492 | 3.93 | 4.93 | 2.24 | 5.02 | 1.39 | 4.56
2 | TCATATAGGTAATACAGGTGAAGGTCGGCATCTA | 1.22 | 1.34 | 0.87 | 1.02 | 0.522 | 2.28 | 1.83 | 3.03 | 4.02 | 3.78 | 4.61 | 3.61 | 1.2 | 1.45 | 1.83 | 1.16 | 0.89 | 1.69 | 2.17 | 1.22
3 | CGAACGAGGGCATGAGCTGATAGCAAATGCCGAT | 0.486 | 0.253 | -0.266 | 0.0131 | -0.954 | 1.39 | 1.02 | 0.67 | -0.212 | 0.364 | 2.42 | 1.97 | 0.174 | -0.689 | -0.392 | 0.327 | -0.221 | 0.529 | -0.331 | 1.87
4 | ACTATTAGTTGACTTAGGGCAAGCGATACGACGC | 0.286 | 0.302 | 0.111 | 0.0469 | 0.509 | 0.124 | 0.824 | 0.206 | 0.267 | 0.144 | 0.209 | 0.768 | 0.636 | 1.04 | 0.596 | 0.255 | 0.294 | 0.775 | 0.794 | 0.892
5 | CGAACTAGGTGAGAACAGGACAGTGAAGGATGAT | -0.071 | -0.292 | -0.107 | -0.534 | -0.796 | 1.57 | 2.76 | 2.11 | 0.836 | 1.12 | 6.37 | 5.97 | 0.979 | 0.431 | 0.246 | 0.0752 | 0.241 | 0.486 | 0.275 | 0.285
6 | CCTACTGGGCCAACAGGTCATTGATATCAACGTT | 1.42 | 1.52 | 1.37 | 1.98 | -0.204 | 3.21 | 4.01 | 4.41 | 2.65 | 4.24 | 4.64 | 4.84 | 0.0699 | 0.305 | 1.23 | 1.92 | 0.325 | 2.13 | -0.373 | 2.12
7 | GCGATTGGGGCAAAGCAGGTTACCATAAGGTTGG | 0.351 | 0.0851 | -0.253 | 0.678 | -0.273 | 1.11 | 0.77 | 0.405 | -0.0974 | 0.132 | 2.25 | 1.69 | -0.0926 | -0.514 | 0.213 | 0.707 | -0.215 | 1.13 | 0.0153 | 0.946
8 | CGTCCAAGGTCCGCAGGTCAGTGAAAGCGACGTG | -0.0411 | -0.153 | -0.475 | -0.0275 | -1.05 | 0.735 | -0.507 | 0.0239 | -0.651 | -0.568 | 0.12 | -0.306 | -1.07 | -1.27 | -0.166 | 0.139 | -0.304 | 0.547 | -0.545 | 1.89
9 | GCGACTTGGGCATCAGCAGGTTACCATAACTTAA | -0.439 | -0.445 | -0.567 | -0.214 | -0.905 | -0.0723 | 0.0729 | -0.529 | -0.585 | -0.893 | -0.319 | -0.238 | -1.02 | -0.802 | -0.13 | -0.0644 | -0.495 | 0.232 | -0.904 | 0.00104
10 | GTACCATGGTGAATAGGTCGTTGATGAGTAGGCG | -0.238 | 0.114 | -0.331 | -0.0798 | -0.524 | 0.641 | 0.623 | 0.293 | -0.175 | 0.119 | 0.107 | 0.275 | -0.162 | 0.3 | 0.352 | 0.151 | -0.347 | 0.29 | -0.148 | 0.41
11 | ACTAGGAGGCCAAGGGTCACTCAAGATTAGTCCG | 2.82 | 3.11 | 0.119 | 2.83 | 0.0149 | 4.59 | 8.49 | 7.94 | 7.43 | 8.35 | 1.26 | 3.95 | -0.025 | -0.509 | 3.03 | 3.57 | 0.414 | 4.7 | 1.03 | 3.64
12 | TAGCCTAGGACATGGGCCAGTATACCACGCGAAC | -0.615 | -0.64 | -0.616 | -0.618 | -0.673 | -0.454 | 0.715 | -0.284 | -0.595 | -0.49 | -1.18 | -0.594 | -0.263 | -0.978 | -0.814 | -0.387 | -0.477 | -0.815 | -0.515 | 0.0238
13 | TCTTGTAGATCAGCAGGTTAAGGAAGCTGGCCAA | 0.249 | 0.362 | -0.204 | 0.224 | -0.678 | 0.814 | -0.515 | 1.47 | 2.53 | 2.02 | 1.63 | 0.577 | -1.02 | -0.0477 | -0.0347 | 0.121 | -0.363 | 0.277 | -0.25 | 0.316
14 | TCATATAGGTAATACAGGTAAAAGTCGGCATCTA | 1.15 | 1.13 | 0.377 | 0.915 | 0.455 | 1.48 | 1.61 | 2.58 | 4.14 | 3.49 | 4.07 | 2.77 | 1.1 | 1.94 | 1.08 | 0.705 | 0.364 | 0.922 | 1.47 | 0.572
15 | CCTACTGGGCCACGAAAGCTCATTGATTCAGTGA | -0.608 | -0.413 | -0.683 | -1 | -0.95 | -0.132 | 1.08 | 1.15 | -0.145 | 0.162 | 5.87 | 5.08 | 0.172 | 0.266 | -0.477 | -0.923 | -0.798 | -0.778 | -0.375 | -0.0436
16 | CCTAGATGGTCAAGGTCACACACGCTATAGGTAC | 4.6 | 3.62 | 2.05 | 3.69 | 0.665 | 4.2 | 3.13 | 3.56 | 1.34 | 2.46 | 1.66 | 3.08 | 1.08 | 0.88 | 3.58 | 4.21 | 2.09 | 4.57 | 2.52 | 4.29
17 | GCCTGTAGATCAAGGTTAAGAAAGACTAAGCTAA | 0.000969 | 0.697 | -0.269 | 0.679 | -0.964 | 1.28 | 0.434 | 1.19 | 0.0672 | 0.861 | 0.625 | 0.319 | -0.514 | -0.208 | -0.292 | 0.333 | -0.503 | 0.885 | -1.02 | 0.799
18 | CCTCGGAGGACAGAAGATCAGAGCTGTCCGCTTT | -0.222 | -0.485 | -0.602 | -0.91 | -1.2 | -0.456 | -0.0907 | -0.214 | -0.616 | -0.38 | -0.304 | -0.633 | -2.13 | -1.48 | -0.0483 | -0.636 | -0.786 | -0.512 | -0.276 | 0.386
